High-throughput results (PubChem)
GLP-1R inv ag: qHTS of GLP-1 Receptor Inverse Agonists (Inhibition Mode). HEK293 GLP-1R CRE-luciferase, luminescence, 24 h; GLP-1R form is constitutively active. Potency, µM (series often up to 38.3 µM), for the others: at the highest dose activity change, negative = inhibition, actives largely listed as inhibitors. 410,000 compounds, 1.6% hits; further: on the % scale 0 is the no-effect control and ±100 the full control effect; nearly all actives have a fitted effect of over 55% in size
Target sequence (P43220 whole entry, looked up): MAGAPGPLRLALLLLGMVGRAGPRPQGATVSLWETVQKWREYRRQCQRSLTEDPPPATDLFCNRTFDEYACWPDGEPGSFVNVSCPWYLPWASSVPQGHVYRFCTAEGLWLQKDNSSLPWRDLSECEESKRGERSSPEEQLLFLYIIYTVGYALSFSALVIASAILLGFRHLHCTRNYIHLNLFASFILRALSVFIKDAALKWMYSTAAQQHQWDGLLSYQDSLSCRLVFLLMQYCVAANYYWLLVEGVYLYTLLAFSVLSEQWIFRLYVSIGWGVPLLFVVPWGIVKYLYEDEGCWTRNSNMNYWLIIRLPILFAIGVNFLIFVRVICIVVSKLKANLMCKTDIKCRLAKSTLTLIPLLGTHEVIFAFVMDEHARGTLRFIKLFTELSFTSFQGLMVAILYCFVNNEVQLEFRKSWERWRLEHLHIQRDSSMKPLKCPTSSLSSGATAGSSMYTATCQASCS
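Assay principle: reduced luminescence from a cAMP-responsive reporter in HEK293 cells co-expressing a constitutively active GLP-1R. Conditions: 24 hr compound incubation, 37 deg C, 5% CO2.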
GLP1R ag: qHTS of GLP-1 Receptor Agonists; Glucagon-like peptide 1 receptor (Homo sapiens), P43220; HEK293 GLP-1R CRE-luciferase, luminescence, 4-6 h; cells express a hypersensitive GLP-1R form; Potency, µM (highest dose often 45.6 µM), inactives show at the highest dose activation, most hits filed as activators; 380,000 compounds, 0.007% hits; AID 624172, 2012; further: % of control where 0% means no effect
HEK293 tox: qHTS of GLP-1 Receptor Inverse Agonists: Cytotox Screen; HEK293 cAMP-luciferase reporter cells, luminescence, 24 h; 410,000 compounds, 0.13% hits; Potency, µM (series often up to 38.3 µM), inactives show top-dose activity change, negative = inhibition, usual class: inhibitors;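 further: loss of luciferase light is scored as toxicity; on the % scale 0 is the no-effect control and ±100 the full control effect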
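Quantitative HTS format, 1536 wells, 200 cells/uL seeded. Compounds: 23 nL, 24 h, 37 °C. Detection: luciferase reagent, luminescence at 12 min RT; decreased signal taken as cytotoxic.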
Mito fusion act: qHTS Assay for Small Molecule Inhibitors of Mitochondrial Division or Activators of Mitochondrial Fusion. 320,000 compounds, 0.23% hits. Potency, µM (top dose mostly 46.1 µM), for the others: at the top dose growth rescue (activation), usual class: activators. S. cerevisiae fusion-defective mutant growth rescue, CellTiterGlo 48 h. AID 485298, 2010; further: % of control where 0% means no effect; nearly all actives have a fitted effect of over 45% in size
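Read-out: ATP-based luminescence (CellTiterGlo, 10 min ambient) reporting growth of fusion-defective ts yeast after 48 hours at 37C on glycerol/ethanol YPEG medium in the presence of compound.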
BRCA1 expr up: qHTS Assay to Identify Small Molecule Activators of BRCA1 Expression. MCF7-BRCA1-FFLuc reporter, luminescence, 48 h; response scale: scaled: vehicle 0%, 10 µM genistein 100%. Potency, µM (titrated, usually from 46.1 µM), without a hit: at the highest dose activation, actives largely listed as activators. 380,000 compounds, 1.1% hits. AID 624202, 2012; further: nearly all actives have a fitted effect of over 80% in size
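Luminescence from a BRCA1-driven firefly luciferase in MCF7 cells was the read-out, taken 15 min after substrate addition following 48 h compound exposure at 37 °C. Data were normalized to a 10 microM genistein control and DMSO vehicle.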
Numbers without * were called inactive; [ ] = another dose, or the depositor's remark. Compounds with a hit are over-represented: about 2.8% of the library has one in this group of screens. The call rests on the fitted dose curve; in most records, active means well fitted curve in the direction sought with a large enough effect; inconclusive means small, poorly fitted or top-dose-only effect, or another doubt; inactive means no such curve, though single readings can be large; an effect the other way counts as inactive or inconclusive. Potency means the concentration at half of the fitted maximal effect.

What do the screens show for `CC(C)(C)OC(=O)N/N=C/c1ccc(Br)cc1`?
GLP-1R inv ag: -29.5%; GLP1R ag: 0.0%; HEK293 tox: 8.0%; Mito fusion act: 8.3%; BRCA1 expr up: 3.55µM*

What do the screens show for `Cc1ccc(NC(=S)N2CCCCCC2)cc1`?
GLP-1R inv ag: -15.0%; GLP1R ag: 0.3%; HEK293 tox: 8.7%; Mito fusion act: -3.8%; BRCA1 expr up: 12.6µM*

Results for c1ccc2c(c1)CCN(c1nc3cc4c(cc3s1)OCCO4)C2 ?
GLP-1R inv ag: 7.08µM*; GLP1R ag: -13.8%; HEK293 tox: -13.6%; Mito fusion act: -4.4%; BRCA1 expr up: -89.7%

What do the screens show for `O=C1C2C3C=CC(C3)C2C(=O)N1CCN1CCN(S(=O)(=O)c2ccc3ccccc3c2)CC1` (configuration not stated)?
GLP-1R inv ag: 11.2µM*; GLP1R ag: -3.6%; HEK293 tox: -16.5%; Mito fusion act: 1.9%; BRCA1 expr up: -21.3%

How did COc1ccc(-c2nc(C#N)c(NCCc3ccccc3)o2)cc1 do in these assays?
GLP-1R inv ag: 5.7%; GLP1R ag: 19.4%; HEK293 tox: -23.1%; Mito fusion act: 4.5%; BRCA1 expr up: inconclusive

What do the screens show for `COc1ccc(NC(=O)c2sccc2C)cn1`?
GLP-1R inv ag: 8.9%[0.307 µM]; GLP1R ag: -6.6%; HEK293 tox: 10.9%[0.307 µM]; Mito fusion act: 7.7%; BRCA1 expr up: 7.94µM*

How did CCc1ccc(OC)c(S(=O)(=O)N2CCN(C(=O)c3ccco3)CC2)c1 do in these assays?
GLP-1R inv ag: -1.1%; GLP1R ag: -0.2%; HEK293 tox: -1.8%; Mito fusion act: 1.5%; BRCA1 expr up: 0.0%

What do the screens show for `Cc1ccc[n+](CC(=O)c2ccc(Br)cc2)c1C`?
GLP-1R inv ag: 21.3%; GLP1R ag: -4.5%; HEK293 tox: -17.2%; Mito fusion act: 4.2%; BRCA1 expr up: -48.4%

What do the screens show for `O=[N+]([O-])c1cccc(-c2nc3ccc([N+](=O)[O-])cc3[nH]2)c1`?
GLP-1R inv ag: 1.3%; GLP1R ag: -1.5%; HEK293 tox: -10.2%; Mito fusion act: 3.8%; BRCA1 expr up: 5.01µM*

What do the screens show for `Cc1cc2c(cc1C)CSC(c1ccccc1OC(=O)C(C)(C)C)SC2`?
GLP-1R inv ag: 10µM*; GLP1R ag: -3.7%; HEK293 tox: 23.6%; Mito fusion act: 2.8%; BRCA1 expr up: -14.3%

What do the screens show for `COC(=O)Cn1c(=NC(=O)c2cccc(OC)c2)sc2cc(OC)ccc21`?
GLP-1R inv ag: 8.4%; GLP1R ag: 2.4%; HEK293 tox: 63.8%; Mito fusion act: 3.4%; BRCA1 expr up: 10µM*

What do the screens show for `CCCc1cc(=O)[nH]c(SCC(=O)N(Cc2ccccc2)C(C)C)n1`?
GLP-1R inv ag: -7.3%; GLP1R ag: -0.3%; HEK293 tox: 1.5%; Mito fusion act: -1.1%; BRCA1 expr up: 13.2%

What do the screens show for `OCC1O[C@H](Oc2ccc(O)cc2)C(O)C(O)C1O` (some centres not stated)?
GLP1R ag: 0.5%

What do the screens show for `Oc1cccc(C2c3[nH]c4ccccc4c3CCN2Cc2ccc3c(c2)CCO3)c1` (configuration not stated)?
GLP-1R inv ag: 2.82µM*; GLP1R ag: 10.7%; HEK293 tox: inconclusive; Mito fusion act: 2.4%; BRCA1 expr up: -73.7%

How did CCOC(=O)CNC(=O)c1ccccc1 do in these assays?
GLP-1R inv ag: 13.9%; GLP1R ag: 6.0%; HEK293 tox: 46.7%; Mito fusion act: 0.3%; BRCA1 expr up: 4.0%

How did Cc1ccc(CNC(=S)Nc2ccc(NS(=O)(=O)c3ccc(C)cc3)cc2)cc1 do in these assays?
GLP-1R inv ag: 10µM*; GLP1R ag: 0.4%; HEK293 tox: inconclusive; Mito fusion act: -1.4%; BRCA1 expr up: -44.8%

What do the screens show for `Cc1ccc2nc(-c3ccc(N4C(=O)CC(N5CCCC(C)C5)C4=O)cc3)sc2c1` (configuration not stated)?
Mito fusion act: -14.1%

What do the screens show for `C[C@H](CO)N1C[C@H](C)[C@H](CN(C)C(=O)Nc2ccc(F)cc2)OCc2ccccc2-c2c(n(C)c3ccccc23)C1=O`?
GLP-1R inv ag: 10µM*; GLP1R ag: -1.1%; HEK293 tox: -21.5%; BRCA1 expr up: -13.9%
